From PubChem BioAssay (NCI)
This is part of a sample that, as a whole, favours compounds with a hit. Of some 83,000 tested, about 20% had one in any assay.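 Compound tested at a single concentration for 48 hours in 96-well plates; a percent growth value below 10 was scored as active.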 The source made the active and inactive calls.

Experiments:
Experiment in all cases: NCI-60 one-dose screen, 48 h (100 = growth as untreated, 0 = no growth, -100 = all killed)
Conditions in all cases: 10 µM
HT29 colon = test system: HT29 colon
SNB-75 CNS = test system: SNB-75 CNS
SNB-19 CNS = test system: SNB-19 CNS
U251 CNS = test system: U251 CNS
PC-3 prostate = test system: PC-3 prostate
SK-MEL-5 melanoma = test system: SK-MEL-5 melanoma
UACC-62 melanoma = test system: UACC-62 melanoma
LOX IMVI melanoma = test system: LOX IMVI melanoma
SK-MEL-28 melanoma = test system: SK-MEL-28 melanoma
SK-MEL-2 melanoma = test system: SK-MEL-2 melanoma

Measured: growth

N=C(N)c1ccc(-c2ccc(-c3cccs3)s2)cc1
inactive: SNB-75 CNS 70.9% | SNB-19 CNS 109% | PC-3 prostate 78% | SK-MEL-5 melanoma 31.4% | UACC-62 melanoma 40.4% | SK-MEL-28 melanoma 37.7% | SK-MEL-2 melanoma 99%
active: HT29 colon -53.8% | U251 CNS -48.5% | LOX IMVI melanoma -81.7%

FC(F)(F)c1ccc2nc(-c3nc(-c4ccccc4)n4ccccc34)[nH]c2c1
inactive: HT29 colon 14.7% | SNB-75 CNS 66.9% | SNB-19 CNS 116% | U251 CNS 59.5% | PC-3 prostate 39.6% | SK-MEL-5 melanoma 84.1% | UACC-62 melanoma 103% | LOX IMVI melanoma 20.6% | SK-MEL-28 melanoma 98.4% | SK-MEL-2 melanoma 81.6%

CCCCOc1ccc(NC(=O)Nc2nnc(C)s2)cc1
inactive: HT29 colon 99.4% | SNB-75 CNS 105% | SNB-19 CNS 98.2% | U251 CNS 93.2% | PC-3 prostate 92.5% | SK-MEL-5 melanoma 102% | UACC-62 melanoma 82.5% | LOX IMVI melanoma 78.9% | SK-MEL-28 melanoma 106% | SK-MEL-2 melanoma 105%

CCCN(CCC)CCC(O)c1cc2c(c3ccccc13)CCCC2 (stereo not given)
inactive: HT29 colon 52.3% | SNB-75 CNS 75.7% | SNB-19 CNS 90.5% | U251 CNS 83.5% | PC-3 prostate 80.9% | SK-MEL-5 melanoma 94.7% | UACC-62 melanoma 81.7% | LOX IMVI melanoma 89% | SK-MEL-28 melanoma 98.1% | SK-MEL-2 melanoma 108%

Clc1cc2c(c(CSc3nc4ccccc4n4cccc34)c1)OCOC2
inactive: HT29 colon 88.3% | SNB-75 CNS 62% | SNB-19 CNS 107% | U251 CNS 85.9% | PC-3 prostate 60.5% | SK-MEL-5 melanoma 83.7% | UACC-62 melanoma 112% | LOX IMVI melanoma 87.5% | SK-MEL-28 melanoma 92.8% | SK-MEL-2 melanoma 79.7%

O=[N+]([O-])c1ccc(Oc2cc(Cl)c(Cl)cc2Cl)c(C(F)(F)F)c1
inactive: HT29 colon 105% | SNB-75 CNS 89.4% | SNB-19 CNS 111% | U251 CNS 97.9% | PC-3 prostate 92.1% | SK-MEL-5 melanoma 96% | UACC-62 melanoma 97% | LOX IMVI melanoma 99.2% | SK-MEL-28 melanoma 101% | SK-MEL-2 melanoma 94.3%

Nc1c(C(=O)Nc2ccccc2Cl)sc2nc3c(cc12)C(=O)CCC3
inactive: HT29 colon 40.2% | SNB-75 CNS 52.4% | SNB-19 CNS 51.1% | U251 CNS 73.3% | PC-3 prostate 37.1% | SK-MEL-5 melanoma 32.5% | UACC-62 melanoma 47.1% | LOX IMVI melanoma 55% | SK-MEL-28 melanoma 57.7% | SK-MEL-2 melanoma 35.4%

CCN(CC)CCC(CNc1c(C)cnc2cc(Cl)ccc12)c1ccc(Cl)cc1 (stereo not given)
inactive: HT29 colon 14.8% | SNB-75 CNS 65.3% | SNB-19 CNS 68.1% | U251 CNS 48.6% | PC-3 prostate 55.9% | LOX IMVI melanoma 33.6% | SK-MEL-2 melanoma 92.8%
active: SK-MEL-5 melanoma -94.2% | UACC-62 melanoma -28.8% | SK-MEL-28 melanoma -88.8%

COc1ccc(-c2nc3sc(C4CC4)nn3c2/C=C2/C(=O)Nc3ccc(OC)cc32)cc1
active: SNB-75 CNS -2.41%
inactive: HT29 colon 73.2% | SNB-19 CNS 66.8% | U251 CNS 72.8% | PC-3 prostate 58.1% | SK-MEL-5 melanoma 52.8% | UACC-62 melanoma 44% | LOX IMVI melanoma 52.1% | SK-MEL-28 melanoma 24.9% | SK-MEL-2 melanoma 49.6%

O=C1/C(=C/c2ccc([N+](=O)[O-])o2)Oc2ccccc21
inactive: SNB-75 CNS 74.7% | SNB-19 CNS 89.4% | U251 CNS 47.5% | PC-3 prostate 42.8% | SK-MEL-5 melanoma 55.7% | SK-MEL-28 melanoma 21.5% | SK-MEL-2 melanoma 17.2%
active: HT29 colon -15.3% | UACC-62 melanoma -55% | LOX IMVI melanoma -60.7%
